# Measured values: PubChem BioAssay (NCATS)
# A number with no mark means an inactive call. Inconclusive results are not listed. Activity calls are given as the source filed them. The call rests on the fitted dose curve; in most records, active means well fitted curve in the direction sought with a large enough effect; inconclusive means small, poorly fitted or top-dose-only effect, or another doubt; inactive means no such curve, though single readings can be large; an effect the other way counts as inactive or inconclusive.
# Tests used:
# [1] = Quantitative High-Throughput drug screen in 47 multiple myeloma cell lines against the NCATS MIPE library collection: FR4_PLB cell viability assay (AID 1918924; further: nearly all actives have a fitted effect of over 35% in size; further: potency means the concentration at half of the fitted maximal effect)
# In short: (§1)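 Viability readout: CellTiter-Glo luminescence following 5 min room-temperature incubation with reagent. Prior exposure: 48 h, 37C, humidified 5% CO2, 500 cells per well.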
# [2] = Quantitative High-Throughput drug screen in 47 multiple myeloma cell lines against the NCATS MIPE library collection: Delta47_JCRB cell viability assay (AID 1918925; further: nearly all actives have a fitted effect of over 45% in size; further: potency means the concentration at half of the fitted maximal effect)
# In short: (§2)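 Primary qHTS used for cherry-picking: cells at 500/well, library compounds for 48 h (37C, 5% CO2), luminescent ATP assay.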
# [3] = Quantitative High-Throughput drug screen in 47 multiple myeloma cell lines against the NCATS MIPE library collection: EJM_DSMZ cell viability assay (AID 1918926; further: nearly all actives have a fitted effect of over 30% in size; further: potency means the concentration at half of the fitted maximal effect)
# In short: as §2
# [4] = Quantitative High-Throughput drug screen in 47 multiple myeloma cell lines against the NCATS MIPE library collection: AMO1_DSMZ cell viability assay (AID 1918927; further: nearly all actives have a fitted effect of over 30% in size; further: potency means the concentration at half of the fitted maximal effect)
# In short: as §2
# [5] = Quantitative High-Throughput drug screen in 47 multiple myeloma cell lines against the NCATS MIPE library collection: ARP1_JJKsccF8 cell viability assay (AID 1918928; further: nearly all actives have a fitted effect of over 40% in size; further: potency means the concentration at half of the fitted maximal effect)
# In short: (§3)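 Here, 48 h treatment with MIPE 4.0 agents at 37 °C preceded an ATP luminescence read. Plating density was 500 cells per well.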
# [6] = Quantitative High-Throughput drug screen in 47 multiple myeloma cell lines against the NCATS MIPE library collection: ARD_JJKsccE7 cell viability assay (AID 1918929; further: potency means the concentration at half of the fitted maximal effect)
# In short: as §2
# [7] = Quantitative High-Throughput drug screen in 47 multiple myeloma cell lines against the NCATS MIPE library collection: Karpas620_DSMZ cell viability assay (AID 1918959); further: nearly all actives have a fitted effect of over 30% in size; further: potency means the concentration at half of the fitted maximal effect
# In short: as §1
# [8] = Quantitative High-Throughput drug screen in 47 multiple myeloma cell lines against the NCATS MIPE library collection: KMM1_JCRB cell viability assay (AID 1918960); further: nearly all actives have a fitted effect of over 30% in size; further: potency means the concentration at half of the fitted maximal effect
# In short: as §3
# [9] = Quantitative High-Throughput drug screen in 47 multiple myeloma cell lines against the NCATS MIPE library collection: Karpas417_ECACC cell viability assay (AID 1918961); conditions: Karpas417 myeloma viability, CellTiter-Glo ATP luminescence, 48 h; viability (% of DMSO): at 45.8 µM (top of the series); further: potency means the concentration at half of the fitted maximal effect
# In short: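 Approved and investigational drugs from MIPE 4.0 were added by pin tool to 500 cells per well. After 48 hours at 37C, ATP-based CellTiter-Glo luminescence indicated remaining viability.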
# [10] = Quantitative High-Throughput drug screen in 47 multiple myeloma cell lines against the NCATS MIPE library collection: KHM11_PLB cell viability assay (AID 1918962); further: nearly all actives have a fitted effect of over 35% in size; further: potency means the concentration at half of the fitted maximal effect
# In short: as §1
# [11] = Quantitative High-Throughput drug screen in 47 multiple myeloma cell lines against the NCATS MIPE library collection: JIM3_ECACC cell viability assay (AID 1918963; further: nearly all actives have a fitted effect of over 35% in size; further: potency means the concentration at half of the fitted maximal effect)
# In short: as §1
# [12] = Quantitative High-Throughput drug screen in 47 multiple myeloma cell lines against the NCATS MIPE library collection: JIM1_ECACC cell viability assay (AID 1918964; further: potency means the concentration at half of the fitted maximal effect)
# In short: as §2
# [13] = target: Phospholipid hydroperoxide glutathione peroxidase GPX4 (Homo sapiens) (UniProt P36969); test: Primary qHTS Assay for Inhibitors of Recombinant Selenoprotein Glutathione Peroxidase 4 (GPX4) (AID 1845192); further: nearly all actives have a fitted effect of over 65% in size; further: potency means the concentration at half of the fitted maximal effect
# Phospholipid hydroperoxide glutathione peroxidase GPX4 (Homo sapiens), sequence (P36969 whole entry, looked up): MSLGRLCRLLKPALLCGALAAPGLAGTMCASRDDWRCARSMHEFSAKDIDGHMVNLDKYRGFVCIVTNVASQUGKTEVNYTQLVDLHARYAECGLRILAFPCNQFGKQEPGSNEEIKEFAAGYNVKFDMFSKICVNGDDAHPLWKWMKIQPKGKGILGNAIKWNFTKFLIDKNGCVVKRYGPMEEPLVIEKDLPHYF
# In short: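 GR-coupled readout: 100 nM GR, 1 mM GSH, 0.5 mM NADPH; NADPH fluorescence (ex 340/em 450 nm) read at t=0 and after 15 min RT. GPX4 200 nM, preincubated 30 min with compound; substrate 0.5 mM CHP.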
# [14] = target: Luciferin 4-monooxygenase (Photinus pyralis) (UniProt P08659); test: Primary firefly luciferase (FLuc) qHTS assay for identification of artifact compounds. (AID 1845220); further: nearly all actives have a fitted effect of over 60% in size
# In short: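 In this counter-screen for luciferase artifacts, test compounds met substrate (10 uM each luciferin and ATP) before 10 nM enzyme started the reaction. Light output was measured 5 min later.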
# [15] = Primary fluorescence-based thiol-reactive (MSTI) qHTS assay for identification of artifact compounds. (AID 1845221);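 further: thiol-reactive compounds lower the probe fluorescence signal; nearly all actives have a fitted effect of over 65% in size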
# In short: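 qHTS titration of compound; 4 uM MSTI, PBS pH 7.4, 2% DMSO; 1 h RT, dark; fluorescence 525/598 nm; normalized to Acetyl-MSTI and MSTI; 4-parameter Hill fit.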
# [16] = tested on: Nanoluciferase (engineered Oplophorus gracilirostris luciferase); test: Primary Nanoluciferase (NLuc) qHTS assay for identification of artifact compounds. (AID 1845222);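 further: NLuc secreted into diluted conditioned medium of S16 cells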
# In short: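 Using secreted nanoluciferase in S16 culture medium (0.22 um filtered, 1:55 dilution), compounds were preincubated 15 min at RT. Signal was generated with Nano-Glo reagent (1:100) over 5 min.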
# [17] = target: Glutathione peroxidase 1 (Homo sapiens) (UniProt P07203); test: Primary qHTS Assay for Inhibitors of Recombinant Selenoprotein Glutathione Peroxidase 1 (GPX1) (AID 1845191); further: nearly all actives have a fitted effect of over 65% in size
# Glutathione peroxidase 1 (Homo sapiens), sequence (P07203 whole entry, looked up): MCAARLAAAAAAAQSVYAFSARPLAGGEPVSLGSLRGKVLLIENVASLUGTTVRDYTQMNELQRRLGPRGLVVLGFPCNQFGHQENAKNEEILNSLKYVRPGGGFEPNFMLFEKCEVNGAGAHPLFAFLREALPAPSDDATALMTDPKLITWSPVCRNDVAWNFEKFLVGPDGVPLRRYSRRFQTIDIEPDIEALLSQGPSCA
# In short: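 Recombinant GPX1 (10 nM final) was preincubated with compound for 30 min at room temperature, then reacted with 1 mM GSH, 0.5 mM CHP, 0.5 mM NADPH and 100 nM glutathione reductase; NADPH fluorescence (340/450 nm) was read at 0 and 15 min.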
Compound,Potency [1],Potency [2],Potency [3],Potency [4],Potency [5],Potency [6],Potency [7],Potency [8],Potency [9],Potency [10],Potency [11],Potency [12],Potency [13],Potency [14],Potency [15],outcome [16],Potency [17]
C=CCNc1c(O)cc2c(O)c1C[C@@H](C)C[C@H](OC)[C@@H](O)[C@@H](C)C=C(C)[C@H](OC(N)=O)[C@@H](OC)C=CC=C(C)C(=O)N2,0.372 µM (active),0.469 µM (active),1.05 µM (active),0.148 µM (active),0.148 µM (active),0.0743 µM (active),1.18 µM (active),0.372 µM (active),0.0743 µM (active),0.264 µM (active),0.59 µM (active),0.209 µM (active),–,–,–,–,–
CCC[C@H]1C[C@H](C(=O)N[C@@H]([C@@H]2O[C@@H](SC)[C@@H](O)[C@@H](O)[C@@H]2O)[C@H](C)Cl)N(C)C1,inactive,–,inactive,inactive,inactive,–,inactive,inactive,0.0093 µM (active),inactive,–,–,inactive,inactive,inactive,inactive,–
CC(C)c1cc(C(C)C)c(CC(=O)NS(=O)(=O)Oc2c(C(C)C)cccc2C(C)C)c(C(C)C)c1,–,inactive,–,4.69 µM (active),–,–,inactive,4.69 µM (active),–,–,7.43 µM (active),–,–,inactive,inactive,inactive,–
COc1cc(C(C)C)c(Oc2cnc(NC(CO)CO)nc2N)cc1I,5.26 µM (active),–,0.469 µM (active),14.8 µM (active),–,–,–,–,–,inactive,inactive,–,inactive,–,–,–,–
CN[C@H]1[C@@H](O)[C@@H]2O[C@@H]3O[C@H](C)CC(=O)[C@]3(O)O[C@@H]2[C@@H](NC)[C@H]1O,1.66 µM (active),1.18 µM (active),0.166 µM (active),0.418 µM (active),1.32 µM (active),0.469 µM (active),0.743 µM (active),0.372 µM (active),0.469 µM (active),8.33 µM (active),5.26 µM (active),0.662 µM (active),–,–,–,–,–
O=C(Nc1cccc(Nc2ncc(Br)c(NCCc3cnc[nH]3)n2)c1)N1CCCC1,–,4.18 µM (active),16.6 µM (active),inactive,18.7 µM (active),–,inactive,inactive,–,1.18 µM (active),–,–,inactive,–,–,–,–
C[C@H](O)[C@@H]1C(=O)N2C(C(=O)O)=C(S[C@@H]3CN[C@H](CNS(N)(=O)=O)C3)[C@@H](C)[C@@H]12,inactive,inactive,inactive,–,inactive,inactive,inactive,inactive,–,–,inactive,inactive,inactive,inactive,–,inactive,–
C[C@H]1COc2c(N3CCN(C)CC3)c(F)cc3c(=O)c(C(=O)O)cn1c23,inactive,–,–,inactive,inactive,–,inactive,inactive,inactive,–,inactive,inactive,–,–,–,–,inactive
Cc1ccc2nc(NCCN)c3ncc(C)n3c2c1,–,5.9 µM (active),1.48 µM (active),8.33 µM (active),8.33 µM (active),9.35 µM (active),11.8 µM (active),7.43 µM (active),8.33 µM (active),2.64 µM (active),8.33 µM (active),3.32 µM (active),22.7 µM (active),–,–,–,–
CC(C=CC1=C(C)CCCC1(C)C)=CC=CC(C)=CC(=O)Nc1ccc(O)cc1,9.59 µM (active),3.82 µM (active),8.55 µM (active),3.4 µM (active),–,8.55 µM (active),6.05 µM (active),–,4.29 µM (active),17.1 µM (active),5.4 µM (active),–,–,–,–,–,–
CC(=O)OCC(=O)[C@@]12N=C(C)O[C@H]1C[C@H]1[C@@H]3CCC4=CC(=O)C=C[C@]4(C)[C@@H]3[C@@H](O)C[C@@]12C,inactive,inactive,inactive,–,inactive,1.05 µM (active),inactive,–,–,–,–,–,–,–,–,–,–
C=CC1=C(C(=O)O)N2C(=O)[C@@H](NC(=O)C(=NO)c3csc(N)n3)[C@H]2SC1,inactive,inactive,inactive,–,–,–,inactive,inactive,–,inactive,–,inactive,–,–,–,–,–
